In all, about 290,000 compounds went through this assay and about 3,000 (1%) were called active. Cut-off read from the data, not from the text of the source: active = inhibition mostly above about 36% (no sharp cut-off); inactive = mostly below about 34%. This excerpt belongs to a sample that is enriched for actives.
The molecules below were run against T1, Nucleotide-binding oligomerization domain-containing protein 1, Homo sapiens (UniProt Q9Y239) (assay: NOD1 signaling inhibitors, primary screen, cell-based, luminescence, uHTS (AID 1578)).
T1 sequence (whole entry): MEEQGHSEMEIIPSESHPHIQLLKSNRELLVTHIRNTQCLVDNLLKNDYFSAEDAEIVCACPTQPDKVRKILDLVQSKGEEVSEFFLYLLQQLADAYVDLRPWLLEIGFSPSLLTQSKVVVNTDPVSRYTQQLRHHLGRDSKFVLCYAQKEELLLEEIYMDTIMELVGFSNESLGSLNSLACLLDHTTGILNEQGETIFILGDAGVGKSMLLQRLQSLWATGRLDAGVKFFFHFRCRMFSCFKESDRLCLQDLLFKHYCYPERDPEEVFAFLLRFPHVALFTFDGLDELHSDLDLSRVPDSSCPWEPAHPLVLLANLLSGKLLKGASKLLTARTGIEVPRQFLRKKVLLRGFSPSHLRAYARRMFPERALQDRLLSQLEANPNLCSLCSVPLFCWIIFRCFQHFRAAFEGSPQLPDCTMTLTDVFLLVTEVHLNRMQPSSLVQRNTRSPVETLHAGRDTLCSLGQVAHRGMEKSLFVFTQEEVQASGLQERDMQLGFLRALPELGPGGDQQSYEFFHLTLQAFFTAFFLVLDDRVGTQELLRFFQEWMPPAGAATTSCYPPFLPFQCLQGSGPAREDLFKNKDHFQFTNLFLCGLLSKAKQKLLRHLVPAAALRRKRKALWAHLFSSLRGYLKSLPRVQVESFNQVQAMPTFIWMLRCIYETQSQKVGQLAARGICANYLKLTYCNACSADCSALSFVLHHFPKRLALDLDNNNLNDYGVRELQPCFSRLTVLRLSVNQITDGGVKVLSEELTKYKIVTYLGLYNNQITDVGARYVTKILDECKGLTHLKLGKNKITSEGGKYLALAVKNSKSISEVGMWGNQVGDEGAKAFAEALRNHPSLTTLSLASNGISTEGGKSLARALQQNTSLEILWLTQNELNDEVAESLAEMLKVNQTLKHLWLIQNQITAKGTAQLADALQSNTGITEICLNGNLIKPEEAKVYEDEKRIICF

outcome, active:
Cc1ccc2c(C(=O)CCl)c(C)[nH]c2c1
CCN1/C(=C/C=C/C=C/C=C/c2sc3ccccc3[n+]2CC)Sc2ccccc21.[I-]
Clc1ccccc1C1=Nn2c(nnc2-c2ccncc2)SC1
O=c1cc(C(F)(F)F)nc(SCc2cccc3ccccc23)[nH]1
Cc1cccc(-n2c(SCC(=O)N3CCC(C(=O)O)CC3)nc3ccccc3c2=O)c1C
C/C(=N\Nc1ncnc2sc(C)c(C)c12)c1ccccn1
CCn1nc(C)cc1C(=O)NC1CCCc2c1cnn2-c1ccc(C)c(C)c1 (configuration not stated)
NC(=O)c1sc2nc3c(c(-c4ccco4)c2c1N)CCCC3
Cc1cc(Cl)c(S(=O)(=O)N2CCN(c3ccc(F)cc3)CC2)cc1OCC(=O)NC1CCCCC1
O=C(Nc1nnc(-c2ccc3c(c2)CCCC3)o1)c1ccc(Cl)cc1Cl
Cc1nc2ccc(NS(=O)(=O)c3ccc(F)c(C)c3)cc2[nH]1
c1ccc2c(c1)ncn2-c1ccc(-c2ccnc(-c3ccncc3)n2)cc1
O=c1cc(CSc2nnc(-c3cccs3)n2Cc2ccccc2)nc2sc3ccccc3n12
CCCN(CC(=O)Nc1ccccc1C)C(=O)CCl
O=C(Nc1nnc(-c2ccccc2)o1)c1ccc(Cl)cc1
COc1ccc(NC(=O)c2ccc(-c3ccccc3)cc2)cc1NS(=O)(=O)c1ccc(F)cc1
Cc1ccc(NC(=S)N/N=C/c2ccc([N+](=O)[O-])s2)cc1
O=C(Nc1nnc(-c2ccco2)o1)c1ccc2ccccc2c1
CCCCN(CC)S(=O)(=O)c1ccc(C(=O)Nc2nnc(-c3ccccc3Cl)o2)cc1
Oc1c(Cl)cc(Cl)cc1/C=C/c1ccc2cccc(O)c2n1
Cn1c(=O)c(C(=O)CCl)c(N)n(Cc2ccccc2)c1=O
CC(=O)c1c(O)c(C)c(O)c2c1OC1=CC(=O)C(C(C)=O)C(=O)[C@@]12C (some centres not stated)
Clc1ccc(-c2csc3ncnc(NCCN4CCOCC4)c23)cc1
CCCOc1cccc(-c2cc(C(=O)N/N=C/c3ccccn3)c3ccccc3n2)c1
O=C(NCc1ccccc1)C1=C[C@@H](c2csc3ccccc23)C[C@@H](OCCCCO)O1
CCCCOC(=O)c1[nH]c2c(c1C)C(=O)CC(c1cc(OC)c(OC)c(OC)c1)C2 (configuration not stated)
CC(C)Cn1c(N)c(C(=O)CSc2ccc3c(c2)OCCO3)c(=O)n(C)c1=O
CCCS(=O)(=O)c1nnnn1-c1cccc(OC)c1
Cc1ccccc1N(Cc1cc(=O)[nH]c2ccccc12)C(=O)CCl
O=C(N/N=C/c1ccc([N+](=O)[O-])s1)c1ccncc1
CC(NC(=O)OC(C)(C)C)C(=O)Oc1cc2oc(=O)cc(-c3ccccc3)c2cc1Cl (configuration not stated)
Br.CCCCCCCCn1c2c(c(=N)c3ccccc31)CCC2
C(=N\Nc1nc2ccccc2s1)/c1ccccn1
CCC1Sc2ccc(S(=O)(=O)Nc3ccc(OC)c(OC)c3)cc2NC1=O (configuration not stated)
O=C(Nc1ccccc1C(=O)Nc1nnc(C(F)(F)F)s1)c1ccccc1
O=c1c2cc(Cl)ccc2nc(-c2ccc(Cl)c(Cl)c2)n1O
O=[N+]([O-])c1ccc(Sc2cccc3cccnc23)c([N+](=O)[O-])c1
Cc1cccc(/C=N/NC(=O)c2cccc([N+](=O)[O-])c2)n1
COc1ccccc1CN(Cc1nc2ccccc2c(=O)[nH]1)S(=O)(=O)c1ccc2ccccc2c1
Cc1ccc(NC(=O)c2cnc(N3CCN(c4ccccn4)CC3)c3ccccc23)c(Br)c1
CCOc1cc(/C=C(/C#N)c2ccc(Cl)cc2)cc(Cl)c1OCC(=O)O
O=C(NCc1ccco1)c1sc(=S)n2c1[nH]c(=O)c1ccccc12
Cc1c(C(C)NC(=O)c2cc(COc3cccc4cnccc34)on2)cnn1C (configuration not stated)
CSCc1nnc(NC(=O)c2ccc(S(=O)(=O)N(CC(C)C)CC(C)C)cc2)o1
O=S1(=O)C=C(Sc2nc3cc(Cl)ccc3o2)c2ccccc21
COc1cccc(CNc2ncnc3cc(Cl)ccc23)c1
Cc1ccc(OCC(=O)c2cc(C)n(Cc3ccco3)c2C)c([N+](=O)[O-])n1
Nc1c(Cl)ncnc1N/N=C/c1ccccn1
C=CCn1nc([N+](=O)[O-])nc1Sc1cccc2cccnc12
Cc1ccc(Sc2c(C=O)c3ccccc3n2C)cc1
O=C(NCc1cccnc1)/C(=C\c1ccc(-c2ccc(Cl)c(Cl)c2)o1)S(=O)(=O)c1ccccc1
COc1ccc(C(C(=O)NC2CCCCC2)N(C(=O)CCl)c2cccc(Cl)c2)cc1 (configuration not stated)
Cc1cccc(CS(=O)(=O)c2ncc(Cl)c(C(=O)Nc3nnc(C(C)C)s3)n2)c1
O=C(OCn1ncc(Br)c(Br)c1=O)c1ccc(F)cc1
N=C1SCC(=O)N1c1ncc(Cc2ccc(F)cc2)s1
O=C(Nc1nnc(-c2ccc3c(c2)CCCC3)o1)c1ccccc1Cl
O=C(NCCCSc1ccccc1)c1cc(Cl)ccc1O
CCOc1ccc(Nc2ncnc3ccc([N+](=O)[O-])cc23)cc1
O=C(Nc1ccc(N2CCN(c3ncccc3C(F)(F)F)CC2)nc1)c1cccs1
N#CC1=C(SCC(=O)NC23CC4CC(CC(C4)C2)C3)NC(=O)C(C#N)C12CCCCC2 (configuration not stated)
O=C(NC(=C(Cl)Cl)S(=O)(=O)c1ccc(Cl)cc1)c1ccccc1
COc1ccc(Cc2[nH]n3c(=O)c(Cl)c(C)nc3c2-c2ccccc2)cc1
O=C(O)c1c(NC(=O)c2cccc3ccccc23)sc2c1CCC2
O=[N+]([O-])c1cccc(NC(=S)Nc2nc(-c3ccc(Cl)cc3Cl)cs2)c1
COc1ccc(OC)c(CCNC(=O)Cn2nc(C)c3c(C)n(-c4ccc(C)cc4)nc3c2=O)c1
Cc1ccc(-c2csc(N3CCC(NS(=O)(=O)c4ccc5c(c4)OCCO5)CC3)n2)cc1
CCN(CC)S(=O)(=O)c1ccc2[nH]cc(C(=O)NCCC3=CCCCC3)c(=O)c2c1
CC(/C=C/c1ccccc1)=N/NC(=O)c1cc([N+](=O)[O-])cc([N+](=O)[O-])c1
O=C(CN1C(=O)c2ccccc2S1(=O)=O)c1ccc2c(c1)OCCO2
Nc1nccc(-c2ccc(-n3cnc4ccccc43)cc2)n1
Cc1nnc(N2CCCC(C(=O)Nc3cc(F)ccc3F)C2)c2nn(-c3ccccc3)c(C)c12 (configuration not stated)
CCCCCCCC[n+]1cccc2c3ccccc3ccc21.[I-]
O=C(COc1ccc(Cl)cc1Cl)Nc1ccc(C(=O)Nc2ccccc2C(=O)O)cc1
O=C(/C(=C/c1ccc(Cl)cc1)c1nc2ccccc2[nH]1)c1ccccc1
COc1ccccc1-c1cc(C(F)(F)F)nc(S(C)(=O)=O)n1
O=C1N/C(=N\N=C\c2ccccn2)SC1Cc1cccc(SC(F)F)c1 (configuration not stated)
C/C(=N\NC(=O)c1cccc(Br)c1)c1ccccn1
COC(=O)c1ccc(Nc2c([N+](=O)[O-])c(=O)oc3ccccc23)cc1
C#Cc1ccc([C@@H]2C=C(C(=O)N3CCN(Cc4ccccc4)CC3)O[C@H](OCCCCO)C2)cc1
O=C(/C=C/c1ccc([N+](=O)[O-])s1)N1CCCCC1
Cc1ccc(C)c(N2CCN(C(=O)CCS(=O)(=O)c3ccc4c(c3)NC(=O)C(C)S4)CC2)c1 (configuration not stated)
Cc1cccc(C(=O)NNC2=C(C(=O)C(F)(F)F)CCC2)c1O
COc1ccc(-c2csc3ncnc(NCCCO)c23)cc1
Br.CCCCCCCCCn1ccc(=N)cc1
CC(C)c1noc2ncc(C(=O)c3cc(Cl)cc(Cl)c3O)cc12
Cc1ccc(Cl)c(NC(=O)COC(=O)c2ccccc2C(=O)c2ccc(Cl)c([N+](=O)[O-])c2)c1Cl
O=C(CN1C(=O)c2ccccc2S1(=O)=O)c1ccc2c(c1)OCCCO2
O=S1(=O)Nc2c(ccc3cccnc23)-c2ccccc21
CCc1ccc(CN(C)C(=O)c2cc(COc3cccc4cnccc34)on2)cc1
CCCc1nc2c(=O)n(C)c(=O)nc-2n(C)n1
COc1cc(NC(=O)c2ccccc2NS(=O)(=O)c2ccc(Cl)s2)cc(OC)c1
CCCCCn1c(SCCc2ccccc2)nc2c1c(=O)[nH]c(=O)n2C
CC1CCc2nc(N)c(C#N)c(-c3cccnc3)c2C1 (configuration not stated)
COc1ccc2[nH]cc(C(=O)CCl)c2c1
Cc1ccc(NC(=O)O/N=C/c2c(C)nn(C(C)(C)C)c2C)cc1Cl
CCOC(=O)c1sc(N2C(=O)C(O)=C(C(=O)c3ccco3)C2c2ccco2)nc1C (configuration not stated)
Cc1cc(C(=O)N/N=C/c2cc(Br)cc(Br)c2OC(=O)c2cccc(F)c2)n[nH]1
COc1cccc2sc(Nc3nc(-c4ccccn4)cs3)nc12
O=C(Nc1nc(-c2cccs2)cs1)c1ccc(S(=O)(=O)N2CCCC2)cc1
Oc1c(I)cc(I)c2cccnc12
Cc1cccnc1Nc1nc(-c2ccccn2)cs1
CN(C)S(=O)(=O)N1CCC(Oc2cccc(C(=O)NC3CCCCCC3)c2)CC1
O=c1c2c(nc3c(-c4ccc(Cl)cc4)c[nH]n13)CCCC2
COC(=O)Cc1[nH]n(-c2nc3ccccc3s2)c(=O)c1C(C)=Nc1ccc(C)cc1
C=CCNC(=S)N/N=C(\C)c1ccccn1
CCCCCCc1cc2cc(S(=O)(=O)c3ccc(F)c(Cl)c3)c(=O)oc2cc1O
c1csc(CCNc2ncnc3sc4c(c23)CCC4)c1
